Assay results as given in the supplement of paper PMC6555819.

How the values were obtained:
Assay in all cases: PBM binding z-score (relative to random genomic background probes); higher = stronger binding; sequences stand for … in GC…GCGATTGACAGCGTAGAATGAAGG
[1] = test system: PPARg:RXRa DBDmut IVT, anti-RXR (DBD mutation: RXRa K156A/R161A, NR concentration 270 nM, RXRa partner concentration 90 nM)
Procedure, shortened: (§1)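 The probes on custom Agilent 4×180K protein-binding microarrays were double-stranded, with 34-nt variable regions bearing direct-repeat seeds, single-nucleotide variants, half-site ablations and random human genomic background sequences. Incubation lasted 1 h with ligand-free nuclear receptor dimers in PBS pH 7.4, 2% milk, 0.02% Triton X-100, 1 mM DTT, 0.2 mg/mL BSA and 0.4 mg/ml salmon testes DNA. Antibodies against each partner (one per run) detected bound dimers, and fluorescence scans were regression-normalized. Binding z-scores take the random background probes as reference.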

[2] = test system: PPARg:RXRa IVT, anti-PPARg (NR concentration 270 nM, RXRa partner concentration 90 nM)
Procedure, shortened: as §1

[3] = test system: PPARg DBDmut:RXRa IVT, anti-PPARg (DBD mutation: PPARg1 K132A/R137A, NR concentration 270 nM, RXRa partner concentration 90 nM)
Procedure, shortened: as §1

[4] = test system: PPARg DBDmut IVT, anti-PPARg (DBD mutation: PPARg1 K132A/R137A, NR concentration 270 nM)
Procedure, shortened: as §1

[5] = test system: PPARg homodimer (NR concentration 180 nM)
Procedure, shortened: as §1

[6] = test system: PXR:RXRa (NR concentration 270 nM, RXRa partner concentration 90 nM)
Procedure, shortened: as §1

[7] = test system: PXR homodimer (NR concentration 270 nM)
Procedure, shortened: as §1

[8] = test system: RARa:RXR (NR concentration 270 nM, RXRa partner concentration 90 nM)
Procedure, shortened: as §1

[9] = test system: RARa homodimer (NR concentration 270 nM)
Procedure, shortened: as §1

[10] = test system: RARb:RXRa (NR concentration 270 nM, RXRa partner concentration 90 nM)
Procedure, shortened: as §1

| Sequence | PBM binding z-score [1] | PBM binding z-score [2] | PBM binding z-score [3] | PBM binding z-score [4] | PBM binding z-score [5] | PBM binding z-score [6] | PBM binding z-score [7] | PBM binding z-score [8] | PBM binding z-score [9] | PBM binding z-score [10] |
| --- | --- | --- | --- | --- | --- | --- | --- | --- | --- | --- |
| CCTAATGGGCCATCAGGTCATTGATATCAACGTT | 3.13 | 3.41 | -0.226 | 0.112 | 1.81 | 1.84 | 0.78 | 2.18 | 0.44 | 2.15 |
| ATATGTAGGTGACATCCGGGTCATTCAGGCTATG | 7.69 | 8.07 | 4.09 | 3.49 | 3.11 | 3.52 | 2.13 | 3.62 | -0.0147 | 2.14 |
| CGTCCAAGGTCAAAGCTAGGTCAGTGAAAGCATT | 3.82 | 4.33 | 0.45 | -0.526 | 5.95 | 5.09 | 1.62 | 6.21 | 1.19 | 5.31 |
| AGTCACAGTTCACTAGGTAACGTAAGATTCAGCT | 2.42 | 3.71 | 1.36 | 0.988 | 1.05 | 1.35 | 0.619 | 1.25 | 0.737 | 2.31 |
| AATACAGGGCCATCGTAGGCCAGAGTACGCACAG | 0.0782 | 0.608 | 0.846 | -0.0733 | -0.388 | -0.255 | -0.169 | -0.00731 | 0.00973 | 0.931 |
| GATACAGGGTCAGCTAGAGGCCGGAGTATGGAAA | 1.03 | 2.37 | -0.293 | 0.124 | 1.78 | 2.59 | -0.0586 | 3.41 | 0.211 | 4.12 |
| ACTAGCAGGCCAAGCGTCACTCAAGATTAGTCCG | 1.13 | 0.488 | 0.0158 | -0.899 | -0.388 | -0.885 | -0.421 | -0.946 | -1.3 | 0.43 |
| ATATGTAGGTTATCAGGTCATTCAGTTTGCGCAT | 7.41 | 7.44 | 1.79 | 2.79 | 2.91 | 3.44 | 9.35 | 3.2 | 2.11 | 2.86 |
| TGAATGAGGTTAATGATCAGGGAACGTGGCGTCG | 2.04 | 1.98 | 1.1 | 0.18 | 0.483 | 0.561 | 0.0582 | 0.918 | 0.17 | 1.52 |
| CAGCCTAGGTCAGGGCCAGTATAGGAGGAACGTT | 0.848 | 1.84 | -0.882 | -1.52 | 1.03 | 0.272 | -0.731 | 1.2 | -0.0375 | 3.6 |
| CGAACGAGGGCATGAGTTGATGGCAAATGCCGAT | 3.03 | 2.23 | -0.341 | -0.685 | -0.031 | 0.243 | -0.209 | 0.201 | -1.03 | 1.99 |
| AGAATGAGGTTATACATAGATCAGGGAAGAAAGT | 2.35 | 1.91 | 1.44 | 1.27 | 1.21 | 1.43 | 0.76 | 1.9 | 0.765 | 1.6 |
| GCAGACAGGTGAAACGCAGGTAACTGAGGGTGGC | 0.757 | 0.578 | 0.338 | -0.375 | -0.52 | -0.257 | -0.434 | 0.257 | -0.289 | 0.65 |
| CCTAGTGGGCCACGAAAGGTCATTGATTCAGTGA | 5.45 | 5.59 | 0.164 | -0.293 | 2.95 | 5.35 | 1.17 | 5.06 | 0.966 | 3.93 |
| TCTTGTAGATCAGCAGTTTAAGAAAGCTGGCCAA | 1.44 | 0.0506 | 0.167 | 0.0418 | -0.0273 | 0.249 | -0.18 | 0.328 | 0.193 | -0.0976 |
| TCTAGTTGGTCAAAGGTAACACACTCGAAATGCG | 3.54 | 3.93 | 1.52 | 1.17 | 2.03 | 1.34 | 0.784 | 1.93 | 1.72 | 1.86 |
| ATACCAAGGTGATCGTGAGGTCGCTGATACTAAC | 0.629 | 1.43 | 0.343 | 0.406 | 0.832 | 1.86 | 0.225 | 1.66 | -0.0146 | 1.43 |
| GCAGCTAGGTCAGGTTGGTCAGCTAACGGGTACG | 2.64 | 2.05 | -0.736 | -1.04 | 0.817 | -0.0764 | -0.615 | 0.573 | 0.479 | 3.28 |
| GATACAGGGTCAGCTAGAGGCCAGACTATGGAAA | 1.46 | 2.29 | -0.0728 | 0.0438 | 1.82 | 2.88 | 0.12 | 4.3 | 0.752 | 3.97 |
| CCTAGTAGTTGACCATAAGGGCAACCGAAGCTCG | -0.333 | 0.506 | -0.485 | -0.576 | 1.26 | 0.431 | 0.221 | 0.651 | 0.534 | 1.49 |
| CGTCCAAGGTCAATGCTTGGTCAGTGAAAGCATT | 2.65 | 3.19 | -0.682 | -0.881 | 3.32 | 3.86 | 0.527 | 4.45 | 0.0669 | 5.03 |
| CGTCCAAGGTCAGCAGGACAGTGAAAGCGACGTG | 2.27 | 2.58 | 0.502 | -0.859 | 1.75 | 2.27 | 0.176 | 2.92 | 0.175 | 5.17 |
| CCTAGCAGGCCAAACTGGGTCACTCAAGGCTTGA | 4.11 | 4.34 | -0.371 | -1.09 | 0.924 | 1.05 | -0.482 | 1.77 | -0.26 | 1.61 |
